Compound activity deposited in PubChem BioAssay by Broad Institute.
The sample as a whole holds a higher share of hits than the screen did.
IDE exosite FP – exo-site inhibitors of human insulin-degrading enzyme; P14735; purified IDE, FL-6b probe fluorescence polarization; hits give low values; z-score at 20 µM; 17,000 tested, 6.3% active; AID 1259349;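 active = z-score of -3 or lower, meaning strong loss of probe binding signal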;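 note: His-tagged human IDE residues 42-1019 made in E. coli with 30 nM FL-6b probe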
Active calls of the source: *; ! = not confirmed by another sample.

SMILES | IDE exosite FP
CN1C(=O)c2cc(NC(=O)Nc3ccccc3Cl)ccc2OC[C@@H]2O[C@@H](CC(=O)NCCCN3CCOCC3)CC[C@@H]21 | -5.1*
CC1C=NC(S(=O)(=O)N2CC[C@H]3[C@@H](CO)N(C)c4ccc(C5=CCCCC5)cc4[C@H]32)=N1 (some centres undefined) | 0.48
CCS(=O)(=O)N1CC(=O)N2[C@H](CO)[C@@H](c3ccc(-c4ccccc4C)cc3)[C@H]2C1 | -0.81
COc1ccccc1-c1ccc([C@H]2[C@H](CO)N3CCCCN(C(=O)CN4CCOCC4)C[C@@H]23)cc1 | -3.2*
COc1ccc2c3c([nH]c2c1)[C@@H](CO)NCC31CCN(C(=O)c2ccccc2)CC1 | -1.8
COc1ccc2c3c([nH]c2c1)[C@H](CO)NCC31CN(C(=O)Nc2ccc3c(c2)OCO3)C1 | 1.5
CC(=O)N1CC(=O)N2[C@H](CO)[C@@H](c3ccc(-c4ccccc4)cc3)[C@@H]2C1 | 0.11
CN(C)CC(=O)N1[C@@H](C#N)[C@H](c2ccccc2-c2cccc(C(=O)N(C)C)c2)[C@@H]1CO | 4
Cc1cccc(-c2ccc(C3[C@@H]4CN(Cc5ccccc5)C[C@H]3N4)cc2)c1 (some centres undefined) | -5.1*
CO[C@H]1CC[C@H]2CCOc3c(C#N)cccc3C(=O)N(C)CC3(CCCCC3)CC(=O)N(C)C[C@H]1O2 | 0.015
Cn1cnc(S(=O)(=O)N[C@@H]2CC[C@@H](CC(=O)NCC3CCCCC3)O[C@H]2CO)c1 | 0.53
Cc1cccc(-c2ccc([C@H]3[C@H](CO)N4CCCCN(C(=O)c5ccncc5)C[C@@H]34)cc2)c1 | -1.4
O=C(c1ccc(F)cc1)N1CC(=O)N2[C@@H](CO)[C@@H](c3ccc(-c4ccccc4F)cc3)[C@@H]2C1 | -0.78
CO[C@@H](CN(C)C(=O)c1ccc2c(c1)OCO2)[C@@H](C)CN([C@H](C)CO)S(=O)(=O)c1ccc(Cl)cc1 | -0.42
CC(C)C#Cc1ccc([C@@H]2[C@H]3CN(C(=O)Nc4ccccc4)CCCCN3[C@H]2CO)cc1 | 3.1
COc1cccc(-c2ccc([C@H]3[C@@H](CO)N4CCCCN(S(=O)(=O)c5cccs5)C[C@@H]34)cc2)c1 | 2
CCC(=O)N1CC(=O)N2[C@H](C1)[C@H](c1ccc(C#Cc3cccc(F)c3)cc1)[C@@H]2CO | -8.1*
COCC(=O)Nc1ccc2c(c1)[C@H]1C[C@H](CC(=O)N3CCOCC3)O[C@H](CO)[C@H]1O2 | -0.6
COc1ccc2c3c(n(C)c2c1)[C@H](CO)N(Cc1cccnc1)CC31CCN(C(=O)NC(C)C)CC1 | -3*
O=C(c1ccccn1)N1CC(=O)N2[C@H](CO)[C@H](c3ccc(C#Cc4ccccc4)cc3)[C@H]2C1 | -14*
Cc1ccc(-c2ccc([C@H]3[C@H]4CN(C(=O)Cc5ccccn5)CC(=O)N4[C@H]3CO)cc2)cc1 | -2.1
CCCNC(=O)N1CCC2(CC1)CN(Cc1cccc(OC)c1)[C@@H](CO)c1[nH]c3cc(OC)ccc3c12 | -3.1*
C/C=C/c1ccc([C@@H]2[C@H]3CN(C(=O)CN(C)C)CCCCN3[C@H]2CO)cc1 | 1.1
O=C(Nc1ccccc1)N1CCCCN2[C@H](C1)[C@H](c1ccc(C#Cc3ccccc3)cc1)[C@@H]2CO | -0.69
COc1ccc2c3c(n(C)c2c1)[C@H](CO)N(Cc1cccc(Cl)c1)CC31CCN(C(=O)C2CC2)CC1 | -1.6
SMILES | IDE exosite FP
COCC#Cc1ccc([C@@H]2[C@H]3CN(C(=O)C4CCC4)CC(=O)N3[C@H]2CO)cc1 | 0.077
O=C(NC[C@@H]1[C@H](c2ccccc2)[C@H](CO)N1Cc1ccccn1)C1CCCC1 | 0.45
CCCNC(=O)N1CC2(CCN(C(=O)Nc3cccc(F)c3)CC2)c2c(n(C)c3cc(OC)ccc23)[C@@H]1CO | 0.1
COc1ccc(-c2ccc([C@H]3[C@H]4CN(C(=O)C5CCCC5)CC(=O)N4[C@H]3CO)cc2)cc1 | -1.1
Cc1cccc(-c2ccc(C3[C@@H]4CN(C(=O)Cc5ccncc5)C[C@H]3N4)cc2)c1 (some centres undefined) | 0.11
O=C(C1CCOCC1)N1CC(=O)N2[C@H](CO)[C@H](c3ccc(/C=C/c4ccccc4)cc3)[C@@H]2C1 | -4.8*
COc1ccc(C#Cc2ccc([C@H]3[C@@H](CO)N4C(=O)CN(C(C)=O)C[C@H]34)cc2)cc1 | 1.7
COc1cccc(C#Cc2ccc([C@H]3[C@H]4CN(C(=O)Cc5ccccc5)CC(=O)N4[C@H]3CO)cc2)c1 | -1.8
O=C(NC1CCCC1)[C@H]1[C@H](CO)[C@H]2Cn3c(ccc(C4=CCCCC4)c3=O)[C@@H]1N2CC1CC1 | -0.42
Cc1ccccc1-c1ccc(C2[C@@H]3CN(C(=O)c4ccc(F)cc4)C[C@H]2N3)cc1 (some centres undefined) | -10*!
Cc1ccccc1S(=O)(=O)N1CC(=O)N2[C@H](CO)[C@H](c3ccc(C#CCC(C)C)cc3)[C@H]2C1 | 1.2
CCN(C[C@H]1[C@H](c2ccccc2)[C@@H](CO)N1S(C)(=O)=O)C(=O)C1CCC1 | 3
C[C@H]1CN([C@@H](C)CO)C(=O)c2cccc(NS(C)(=O)=O)c2O[C@@H]1CN(C)Cc1ccc(-c2ccccc2)cc1 | -1.1
CN(C)CC#Cc1ccc([C@@H]2[C@H]3CN(C(=O)CN(C)C)CCCCN3[C@H]2CO)cc1 | 1.7
